TEAD-YAP block = TEAD-YAP interaction inhibition; inhibition, % at 9.12 µM; HEK-TIYL cells, TEAD-Gal4/YAP UAS-luciferase luminescence; 1.4% of 640,000 active; in the data active means inhibition above about 32%;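 further: 0% = median of test compound wells and 100% = reference inhibitor wells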
MITF primary = human MITF inhibition, primary screen. O75030. AlphaScreen MITF homodimerization, bead proximity signal. inhibition, % at 2.6 µM. 0.91% of 650,000 active; in the data active means inhibition above about 50%;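 further: 0% = vehicle wells with protein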
GPR151 ag = human GPR151 activation. 1% of 650,000 active. PathHunter beta-arrestin GPR151 cells, luminescence. activation, % at 11.2 µM. AID 1508602. Q8TDV0; in the data active means activation above about 4.9%;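 further: 0% = median of compound wells and 100% = cells with positive control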
FBW7 activator = activators of human E3 ligase FBW7. AlphaScreen FBW7–phospho-cyclin E peptide binding, activator screen. normalized activity (activation), % at 26.1 µM. 0.13% of 650,000 active; in the data active means normalized activity above about 1.9%;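 further: purified mutant Fbw7 with reduced substrate affinity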
MITF inh conf = human MITF inhibition, confirmation. shares compounds with MITF primary. AlphaScreen MITF homodimerization, biotin/His-MITF beads. inhibition, % at 2.6 µM. 16% of 4,700 active. AID 1259372;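 active means inhibition above a cutoff derived from the DMSO control wells, cut at about 28% in these data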;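 further: 0% = MITF dimer wells with DMSO only; inhibitors lower the bead chemiluminescence by keeping MITF from dimerizing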
AlphaScreen DR = AlphaScreen optical interference, dose response counter-screen | shares compounds with MITF primary | AlphaScreen optical interference counterscreen, cell-free | IC50, µM | 6% of 480 active; call rule not given here
AS interf ctr = AlphaScreen optical interference, counter-screen; shares compounds with MITF primary; LysRS AlphaScreen counterscreen, signal interference, triplicate; inhibition, % at 2.6 µM; 7.6% of 4,700 active; AID 1259376;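 active means inhibition above a cutoff derived from the DMSO control wells, cut at about 30% in these data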
* hit, by the source's call. Compounds with a hit are over-represented: about 3.5% of the library has one in this group of screens.

For CC(=O)Nc1ccc(C(=O)NC(CC(=O)O)c2cccc([N+](=O)[O-])c2)cc1 (configuration not stated) the results were TEAD-YAP block 7.2, MITF primary 60.3*, GPR151 ag 0.8, FBW7 activator 0.0, MITF inh conf -1.7 and AS interf ctr 1.4.
`CN1CCN(C(=O)C2CCCN(S(=O)(=O)c3ccccc3[N+](=O)[O-])C2)CC1` (configuration not stated) gave TEAD-YAP block 1.5, MITF primary 82.4*, GPR151 ag 3.8, FBW7 activator 0.0, MITF inh conf 9.6 and AS interf ctr 15.2.
Screening CC1(C)C2CCC1(C)C(NCC(O)COc1ccc(C#N)cc1)C2 (configuration not stated) returned TEAD-YAP block 4.5, MITF primary 76.8*, GPR151 ag -0.5, FBW7 activator -0.2, MITF inh conf -18.4 and AS interf ctr -4.4.
For CC(=O)N1CCC(Oc2cccc(-c3cccnc3)c2)CC1 the results were TEAD-YAP block 18.0, MITF primary 17.8, GPR151 ag -0.7 and FBW7 activator 0.3.
Screening CCOc1cc(C2C(C(=O)OC)=CN(C)C=C2C(=O)OC)cc(Br)c1OC returned TEAD-YAP block -4.6, MITF primary 3.3, GPR151 ag -0.6 and FBW7 activator 1.2.
`Cc1nc2c(c(=O)[nH]1)CN(Cc1sccc1C)CC2` gave TEAD-YAP block -5.4, MITF primary 1.8, GPR151 ag 0.1 and FBW7 activator -0.4.
Screening CC(=O)c1cccc(OCCCN2CCCCC2)c1 returned TEAD-YAP block 0.4, MITF primary 32.0, GPR151 ag 1.0 and FBW7 activator -0.1.
`O=C(CCC1CCCCC1)Nc1nc2ccccc2s1` gave TEAD-YAP block -31.6, MITF primary 91.7*, GPR151 ag 0.7, FBW7 activator 0.1, MITF inh conf 7.3 and AS interf ctr 11.1.
`COc1ccc(OC)c(N2C(=O)NC(=O)/C(=C/c3cccs3)C2=O)c1` gave TEAD-YAP block -3.1, MITF primary -2.4, GPR151 ag 1.5 and FBW7 activator -0.2.
O=C(O)COc1ccc(/C=C2\C(=O)NC(=O)N(c3cccc(Br)c3)C2=O)cc1 was read as TEAD-YAP block 5.2, MITF primary -3.1, GPR151 ag 0.0 and FBW7 activator -0.1.
Screening CCCn1c(SCC(=O)NC(C)(C)C)nnc1-c1cccnc1 returned TEAD-YAP block 8.1, MITF primary 9.4, GPR151 ag -1.0 and FBW7 activator 0.0.
`COc1cc(CN2CCN(Cc3ccccc3Cl)CC2)cc(OC)c1` gave TEAD-YAP block 1.6, MITF primary 69.0*, GPR151 ag 1.2, FBW7 activator 0.2, MITF inh conf 5.2 and AS interf ctr -2.0.
For O=C(CSc1nnnn1C1CCCC1)c1ccccc1F the results were TEAD-YAP block -61.6, MITF primary 116.2*, GPR151 ag -1.5, FBW7 activator 0.0, MITF inh conf -7.9 and AS interf ctr 23.8.
For CCN1CCN(CCCNC(=O)COc2ccc3c(c2)C(=O)CC(C)(C)O3)CC1 the results were TEAD-YAP block 5.5, MITF primary 57.3*, GPR151 ag 0.9, FBW7 activator 0.2, MITF inh conf -1.5 and AS interf ctr 9.9.
CCOc1ccccc1OCCOCCNCc1ccccc1 was read as TEAD-YAP block 7.0, MITF primary 81.6*, GPR151 ag -1.0, FBW7 activator 0.2, MITF inh conf 1.9 and AS interf ctr 10.6.
`Cc1nc(C)n(-c2ccc(Nc3cc(-n4cc(N(c5cccnc5)c5cccnc5)cn4)ccn3)cc2)n1` gave TEAD-YAP block -1.3, MITF primary 50.8*, GPR151 ag -1.4, FBW7 activator 0.6, MITF inh conf 52.2*, AlphaScreen DR >6.48 and AS interf ctr 0.3.
Screening CCN(CC)CCN1CCN(c2ccnc3c(-c4ccc(Cl)cc4)cnn23)CC1 returned TEAD-YAP block -39.3, MITF primary -25.9, GPR151 ag 0.5 and FBW7 activator -0.1.
